Assay outcomes deposited in PubChem BioAssay by Broad Institute.
FGF22 binding: binders of human FGF22 protein, primary screen, FGF22 synaptogenesis inhibitor project, biophysical, thermal shift, single point | Fibroblast growth factor 22 (Homo sapiens), Q9HCT0 | recombinant FGF22 thermal shift, SYPRO orange fluorescence; percent of sucrose octasulfate shift, DMSO zero | activity (Tm shift, normalised), % at 9.99 µM | 340,000 compounds, 1.5% hits;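 active = mean Tm shift, scaled 0 neutral to 100 positive control, at about 1.3% or above, every replicate too, limit read from the data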
Target sequence (Q9HCT0 whole entry, looked up): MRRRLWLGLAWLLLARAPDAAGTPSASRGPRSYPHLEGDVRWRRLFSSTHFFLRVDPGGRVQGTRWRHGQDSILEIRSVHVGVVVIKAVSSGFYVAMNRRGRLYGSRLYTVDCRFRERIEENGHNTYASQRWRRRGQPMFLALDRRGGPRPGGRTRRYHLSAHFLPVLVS
PglD inh: C. jejuni PglD acetyltransferase inhibitors, primary screen, biochemical, DTNB colorimetric, single point | AID 602405, 2012 | inhibition, % at 12.5 µM | purified PglD enzyme, DTNB colorimetric CoA detection | 360,000 compounds, 0.098% hits | UDP-N-acetylbacillosamine N-acetyltransferase PglD (Campylobacter jejuni); in the data active = inhibition above about 16%, passing the limit was not always enough
dFosB activator: activators of delta FosB homodimer, primary screen, biochemical, fluorescence polarization, TAMRA-CDK5 oligo, single point; purified delta FosB; percent of positive-control signal above neutral wells; activation, % at 25 µM; 340,000 compounds, 0.99% hits;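 active = mean activation above about 17%, with every replicate also reaching it, limit read from the data, passing the limit was not always enough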
Target sequence (P13346 whole entry, looked up): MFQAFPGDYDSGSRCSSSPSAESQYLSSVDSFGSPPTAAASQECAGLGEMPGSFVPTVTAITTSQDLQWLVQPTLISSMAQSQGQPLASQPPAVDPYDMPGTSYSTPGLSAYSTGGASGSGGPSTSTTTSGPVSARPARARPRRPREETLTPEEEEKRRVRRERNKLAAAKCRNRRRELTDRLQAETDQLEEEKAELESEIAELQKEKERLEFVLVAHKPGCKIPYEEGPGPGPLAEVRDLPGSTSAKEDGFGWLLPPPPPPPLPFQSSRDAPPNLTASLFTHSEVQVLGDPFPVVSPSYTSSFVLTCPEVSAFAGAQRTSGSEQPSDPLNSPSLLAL
PvdQ acylase: P. aeruginosa PvdQ acylase inhibitors, primary screen, biochemical, fluorescence, plate reader and imaging, single point. purified PvdQ acylase. inhibition, % at 10 µM. 340,000 compounds, 0.063% hits. AID 488965, 2010; in the data active = inhibition above about 30%, passing the limit was not always enough;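 note: 0% = vehicle neutral wells and 100% = reference inhibitor wells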
SIRT5 inh: SIRT5 desuccinylase inhibitors, primary screen, biochemical, fluorescence imaging, single point, set 5. NAD-dependent protein deacylase sirtuin-5, mitochondrial (Homo sapiens), Q9NXA8. Purified SirT5, succinyl-peptide AMC, trypsin-coupled fluorescence. inhibition, % at 15 µM. 330,000 compounds, 1.1% hits; in the data active = inhibition above about 15%
CDK5 p35 inh: inhibitors of human CDK5/p35 kinase, primary screen, biochemical, single concentration; 330,000 compounds, 0.01% hits; AID 488839, 2010; Cyclin-dependent kinase 5 (Homo sapiens) + Cyclin-dependent kinase 5 activator 1 (Homo …; Recombinant CDK5/p35, ADP-Glo luminescence, 60 min; inhibition, % at 10 µM;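 active = highest replicate inhibition of at least 50% and at least 75% of replicates reaching 50%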;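 note: plate controls were DMSO neutral control for no effect and GW8510 at 10 µM for full effect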
Starred values were filed as active, the others as inactive; nt = no result shown. Only some compounds are listed: those with a hit (about 2.8% of all), similar ones and a draw of the others.

SMILES	FGF22 binding	PglD inh	dFosB activator	PvdQ acylase	SIRT5 inh	CDK5 p35 inh
C[C@@H]1CN([C@H](C)CO)C(=O)c2cccc(NS(=O)(=O)c3cn(C)cn3)c2O[C@@H]1CN(C)C(=O)Nc1cccc2ccccc12	0.1	-1.5	nt	nt	0.7	nt
CCC(=O)N1[C@H](CO)[C@H](c2ccc(-c3cccc(F)c3)cc2)[C@@H]1CN(C)C(C)=O	nt	-1.7	nt	nt	0.6	nt
COc1cc(C(=O)NCC2(N(C)C)CCCCC2)ccc1OCc1ccccc1	41.3	-3.9	-10.2	5.3	64.7*	-2.7
CCCC(=O)Nc1ccc2c(c1)OC[C@H](C)N(CCC)C[C@@H](C)[C@H](OC)CN(C)C2=O	-0.1	-1.2	nt	nt	2.6	nt
Cc1ccccc1C(=O)N1CCN(c2ccc(NC(=O)c3cccnc3Cl)cc2)CC1	-0.1	nt	2.4	-16.8	1.2	-2.1
COc1ccccc1C1c2[nH]c3ccccc3c2C[C@H]2C(=O)N(C3CCN(Cc4ccccc4)CC3)CC(=O)N12 (stereo partly drawn)	0.1	3.1	37.9*	-11.7	-0.2	1.2
CCOC(=O)C1(CCOc2ccccc2)CCN(Cc2ccc(OCCO)cc2)CC1	-0.1	-3.1	1.9	4.5	21.9*	-0.2
C[C@@H]1CN([C@H](C)CO)C(=O)c2cccc(NC(=O)NC3CCCCC3)c2O[C@@H]1CN(C)Cc1ccc(Oc2ccccc2)cc1	-0.3	-0.3	nt	nt	19.7*	nt
COc1cccc(/C=N/NC(=O)CCn2nnc3ccccc32)c1	43.5*	-2.8	-6.8	-11.9	-0.8	-1.4
Fc1ccc(-c2nc3c(-c4ccc(F)cc4)cnn3cc2CCN2CCOCC2)cc1	42.9*	-3.9	-2.1	5.2	2.5	0.2
CCCN1[C@@H]2c3ccc(-c4cccnc4)c(=O)n3C[C@@H]2[C@@H](CO)[C@@H]1C(=O)NCCCN1CCOCC1	0.0	7.0	nt	nt	1.8	nt
CC(=O)N(c1nc(CCl)cs1)c1cccc(C)c1C	0.1	-1.6	2.6	-8.1	-6.0	0.9
CCOC(=O)C1=C(C)NC(C)=C(C(=O)OCC)C1C(=O)OCC(=O)N1CCCCC1C (stereo not drawn)	0.1	-2.6	5.3	3.7	-4.6	-1.0
CCN1/C(=C2\C(=O)N(C)C(=S)N2C)C=Cc2ccccc21	43.1*	nt	-0.5	-9.1	-1.5	1.2
Cc1cc(NC(=O)Nc2ccc(F)c(Cl)c2)no1	nt	-24.2	-0.4	43.8*	nt	1.4
Cc1ccccc1CC1(CO)CCCN(Cc2ccc(C#CC(C)(C)O)cc2)C1 (stereo not drawn)	43.4*	nt	-9.5	-6.3	-6.4	-5.4
COCC(=O)N1CC2(C1)CN(C(=O)c1ccccn1)[C@@H](CO)c1c2c2ccc(OC)cc2n1C	0.1	nt	nt	nt	nt	nt
Cc1ccc(-c2ccc([C@@H]3[C@H]4CN(C(=O)c5ccc(F)cc5)CCCCN4[C@H]3CO)cc2)cc1	nt	2.2	nt	nt	nt	nt
CC(NS(=O)(=O)c1ccc2[nH]c(=O)c(=O)[nH]c2c1)C(=O)O (stereo not drawn)	0.0	-2.3	-2.5	-10.7	24.5*	1.5
CCCNC(=O)C[C@H]1C[C@@H]2c3cc(NS(=O)(=O)c4ccc(F)cc4)ccc3O[C@@H]2[C@@H](CO)O1	-0.1	-0.3	nt	nt	5.6	nt
O=C(NCc1cccnc1)Nc1ccc2c(c1)OCO2	43.2*	nt	5.0	-9.7	-2.7	-6.2
CCOC(=O)C1(Cc2ccc(Cl)cc2)CCN(C(=O)c2cc(C)nc(C)n2)CC1	43.0*	2.8	6.1	4.2	-1.1	0.9
CC(=O)Nc1ccc(NC(=S)NC(=O)/C=C/c2ccc(Cl)cc2)cc1	0.3	nt	-8.5	-10.1	-1.0	0.5
C[C@@H]1CN([C@@H](C)CO)C(=O)c2cc(NS(=O)(=O)c3cn(C)cn3)ccc2O[C@@H](C)CCCCO[C@H]1CN(C)Cc1ccc(C(F)(F)F)cc1	-0.1	1.3	nt	nt	6.9	nt
O=C(O)[C@@H]1[C@@H](CO)[C@@H]2Cn3c(ccc(-c4ccccc4F)c3=O)[C@@H]2N1Cc1ccccc1	-0.2	-4.5	nt	nt	18.5*	nt
SMILES	FGF22 binding	PglD inh	dFosB activator	PvdQ acylase	SIRT5 inh	CDK5 p35 inh
O=C(CSc1nc2ccccc2o1)Nc1nccs1	2.3*	nt	9.8	-10.0	-2.6	1.7
COc1ccc(/C=C(\C#N)C(=O)OCC(=O)NCc2ccccc2)cc1	33.8*	-3.9	1.2	-5.5	-1.7	-1.3
Cc1cc(C(=O)Nc2cccc3c2O[C@@H](CN(C)S(=O)(=O)c2ccc(Cl)cc2)[C@@H](C)CN([C@@H](C)CO)C3=O)n(C)n1	0.1	0.9	nt	nt	0.4	nt
O=C(c1ccccn1)N1CC2(C1)[C@@H](c1ccccc1)[C@@H](CO)N2C(=O)C1CC1	0.2	nt	nt	nt	2.0	nt
Cc1cccc(NC(=S)NC(=O)/C=C/c2ccco2)c1	1.4*	-2.2	-10.7	-6.4	0.1	-0.3
COc1ccc(-c2nc(C)ncc2-c2csc(C)n2)c(O)c1	nt	nt	-11.1	-12.0	nt	-1.5
CCCCN1C(=O)C(CC(=O)NCc2ccco2)CC(C(=O)N(CC)CC)=C1C (stereo not drawn)	43.4*	-1.6	nt	nt	nt	nt
O=C(C1CCC1)N1CC(=O)N2[C@H](CO)[C@@H](c3ccc(-c4ccccc4F)cc3)[C@@H]2C1	nt	nt	nt	nt	-4.4	nt
COc1ccc(-c2ccc(Nc3ccc(C(=O)N4CCOCC4)cc3)nn2)cc1OC	nt	0.7	1.0	-4.7	nt	0.8
C[C@H](NC(=O)C[C@@H]1CC[C@H]2[C@@H](COC[C@@H](O)CN2Cc2cc(F)ccc2F)O1)c1ccccc1	-0.4	0.9	nt	nt	6.4	nt
O=C(c1ccc(OCCN2CCCCC2)cc1)c1c(-c2ccc(O)cc2)sc2cc(O)ccc12	-0.1	-0.4	34.4*	-10.0	-0.4	-0.5
O=C(Nc1ccc(N2CCCC2)cc1)c1ccccc1[N+](=O)[O-]	0.0	-1.4	24.9*	1.4	-2.9	2.1
CC(=O)c1c(C)nc2ccc(Br)cc2c1-c1ccccc1	0.1	nt	-9.2	-5.6	2.2	-2.7
Cc1cc(NC(=O)COc2ccccc2C)no1	44.1*	nt	4.9	-11.6	-3.1	-0.3
COC(=O)[C@@H](NS(=O)(=O)c1cc(Br)ccc1Br)C(C)C	-0.1	-1.3	nt	nt	0.3	nt
O=C(CSCc1ccc(Cl)cc1)N/N=C/c1ccccc1	nt	-1.9	1.6	-16.4	nt	1.0
CC1(C)CC(=O)C=C(c2ccccc2-c2ccc3cc[nH]c3c2)C1=O	43.4*	1.6	nt	nt	nt	nt
O=C(NCC[C@@H]1CC[C@@H](NC(=O)C2CCCC2)[C@H](CO)O1)Nc1ccc(Cl)cc1	0.5	1.8	nt	nt	-4.0	nt
